CRFR2-BP ag = agonists of human CRF-binding protein/CRF-R2 receptor complex; HEK293 CRF-R2/CRF-BP, calcium dye fluorescence (FLIPR); percent of saturating CRF peptide response; activation, % at 13.2 µM; actives 0.46% (n = 350,000);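 active means activation of at least 50%, plus an integration ratio under a set limit after plate pattern correction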;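 further: plate controls were neutral control wells without compound for no effect and CRF at EC100 for full effect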
CRFBP-R2 block = antagonists of CRF-binding protein/CRF-R2 receptor complex. actives 0.59% (n = 350,000). HEK293 CRF-R2/CRF-BP, CRF-induced calcium fluorescence. inhibition, % at 11.8 µM. AID 588475;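 active means inhibition of the ligand-induced calcium signal above about 50% at the single tested concentration, limit read from the data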
Myeloid diff 2 = myeloid differentiation induction. actives 1% (n = 360,000). AID 624256. calls only at 10 µM. ER-HoxA9 myeloid progenitors, lysozyme-GFP differentiation, flow cytometry;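 active means normalized GFP-positive differentiation at or above the plate's own cutoff, the solvent-only control mean plus 3 SD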;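 further: cells exposed to compound for four days before flow analysis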
IDE cell inh = inhibits human insulin-degrading enzyme in HEK cells; FAbetaB cleavage, fluorescence polarization; inhibition, % at 5.59 µM; P14735; AID 434962; actives 0.41% (n = 320,000);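 active means percent inhibition above the average of all tested compounds plus 3 SD, set per screening campaign, cut at about 16% in these data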;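 further: IDE supplied by intact live HEK cells; FP after avidin binding of uncleaved biotin substrate so inhibition keeps polarization high; 0% = DMSO wells and 100% = 60 µM reference IDE inhibitor Ii1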
Target sequence (P14735 whole entry, looked up): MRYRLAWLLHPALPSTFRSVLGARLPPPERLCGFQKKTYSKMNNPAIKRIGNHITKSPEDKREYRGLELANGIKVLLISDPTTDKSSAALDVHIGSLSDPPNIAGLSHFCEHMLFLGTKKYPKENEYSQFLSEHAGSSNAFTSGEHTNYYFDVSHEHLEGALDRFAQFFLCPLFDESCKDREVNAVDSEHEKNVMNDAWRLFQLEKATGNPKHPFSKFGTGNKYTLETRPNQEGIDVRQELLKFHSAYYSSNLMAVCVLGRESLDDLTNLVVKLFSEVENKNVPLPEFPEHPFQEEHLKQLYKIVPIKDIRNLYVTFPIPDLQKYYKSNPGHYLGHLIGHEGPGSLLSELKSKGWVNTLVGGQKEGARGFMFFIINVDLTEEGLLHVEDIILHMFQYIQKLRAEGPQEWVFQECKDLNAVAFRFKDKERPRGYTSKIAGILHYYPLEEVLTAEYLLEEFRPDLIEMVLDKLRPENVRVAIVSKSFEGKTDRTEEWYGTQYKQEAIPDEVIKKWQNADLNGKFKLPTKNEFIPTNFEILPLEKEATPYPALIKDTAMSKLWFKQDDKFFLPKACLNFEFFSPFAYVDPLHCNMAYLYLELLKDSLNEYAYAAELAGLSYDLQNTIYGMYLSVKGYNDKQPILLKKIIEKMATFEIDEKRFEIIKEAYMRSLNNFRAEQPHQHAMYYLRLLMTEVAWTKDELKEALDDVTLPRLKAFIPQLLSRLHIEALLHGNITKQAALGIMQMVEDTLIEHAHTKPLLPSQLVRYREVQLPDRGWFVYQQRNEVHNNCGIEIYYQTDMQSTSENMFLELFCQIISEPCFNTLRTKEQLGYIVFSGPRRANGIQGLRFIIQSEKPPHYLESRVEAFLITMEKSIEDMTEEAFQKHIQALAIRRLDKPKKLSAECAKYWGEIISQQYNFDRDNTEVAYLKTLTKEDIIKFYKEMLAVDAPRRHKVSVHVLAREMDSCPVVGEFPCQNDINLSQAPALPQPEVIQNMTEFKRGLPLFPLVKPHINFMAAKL
IDE cell activ = activators of human insulin-degrading enzyme in cells; HEK cells, FAbeta-B cleavage, fluorescence polarization; 0% vehicle, 100% cell-free pure enzyme wells; activation, % at 5.96 µM; AID 493087; actives 0.073% (n = 340,000);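 active means activation above the mean of all tested compounds plus 3 SD, set per screening campaign, cut at about 17% in these data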
TPT1 inhibitor = inhibitors of Candida albicans tRNA 2'-phosphotransferase TPT1; recombinant caTPT1, FP RNA substrate dephosphorylation; inhibition, % at 5 µM; actives 0.81% (n = 300,000);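 active means inhibition above the mean of all tested compounds plus 3 SD, set per screening campaign, cut at about 24% in these data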;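 further: plate controls were DMSO alone for no effect and ferristatin control at 100 nM for full effect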
Numbers without * were called inactive; i = inactive; nt = no result given; + = active, no number. Shown are actives, neighbours in structure and some others; about 2.6% of the full set was active somewhere.

SMILES	CRFR2-BP ag	CRFBP-R2 block	Myeloid diff 2	IDE cell inh	IDE cell activ	TPT1 inhibitor
Cc1cc([N+](=O)[O-])ccc1NC(=O)CN1C2CCC1CC(NC(=O)NC13CC4CC(CC(C4)C1)C3)C2 (centres undefined)	-1	-5	+	-6	6	2
COc1ccc2c(c1)cc1c(=O)n(CC(=O)NCCCN3CCOCC3)nc(C)n12	0	-5	i	-1	-1	2
COc1ccc(N2CCN(C3CCCN(C(=O)c4cccc(C)n4)C3)CC2)cc1 (centres undefined)	2	2	i	2	3	2
CCOC(=O)C1=C(C)N=c2s/c(=C/c3ccc(OCC(=O)O)cc3)c(=O)n2C1c1ccc(SC)cc1 (centres undefined)	nt	nt	i	nt	-6	nt
CCCC(=O)Nc1ccc(-c2nc3cc(C)c(C)cc3o2)c(O)c1	3	75*	i	7	-3	3
CCCN1CCc2c(sc(NC(=O)c3ccc(S(=O)(=O)N4CCN(C(=O)OCC)CC4)cc3)c2C(N)=O)C1	108*	-72	+	11	-8	156*
Cn1c(NN)nc2c1c(=O)n(Cc1ccccc1)c(=O)n2C	-4	1	i	nt	4	nt
CCCNC(=O)Cn1c(=O)/c(=C/c2ccc(-c3ccc([N+](=O)[O-])cc3)o2)s/c1=C\C(=O)C(C)(C)C	165*	-93	+	nt	-1	nt
O=C(COC(=O)c1cc2ccccc2cc1O)NC1CCCCC1	-1	87*	i	-4	1	nt
CCOc1ccc(-n2c(C)cc(/C=C3/C(=N)N4C(=NC3=O)SN=C4S(C)(=O)=O)c2C)cc1	2	93*	i	0	3	6
CCN1Cc2c(/C=C/c3ccccc3)nc3ccc(OC)cc3c2N(c2cccc(Cl)c2)C1	21	-25	+	0	3	12
O=C(COc1ccc(Br)cc1)Nc1ccc(Cc2ccncc2)cc1	0	16	i	-3	-2	-2
COc1ccc(C(CCN2CCCCC2)c2c(OC)cc(OC)c3c(-c4ccccc4)cc(=O)oc23)cc1 (centres undefined)	59*	-32	i	-1	8	-3
CC1CCN(C(=O)C2CCN(S(=O)(=O)c3cccnc3)CC2)CC1	-2	75*	i	9	1	3
C/C(CC(=O)Nc1ccc2c(c1)OCCO2)=N\NC(=O)COc1cccc(C)c1	-1	-2	+	-1	-2	2
C=CC[n+]1ccn(-c2nc3ccccc3nc2[N-]S(=O)(=O)c2cccs2)c1	0	-13	+	-1	5	-2
FC(F)(F)c1ccc(-c2cccc3c2C2CC3CCN2C(=S)NCCc2ccccc2)cc1 (centres undefined)	nt	nt	i	nt	nt	nt
O=C(CN1CCN(c2ccc(F)cc2)CC1)c1ccc(O)cc1O	-1	-10	+	2	4	-17
CC1CCN(C(=O)c2cc3ccccc3cc2O)CC1	0	-6	i	-1	2	1
O=C(NCc1ccc(F)cc1)c1cccc2c1C(=O)c1ccc(N3CCC(Cc4ccccc4)CC3)cc1S2(=O)=O	126*	-51	+	5	3	nt
COc1ccc(C(=O)O)cc1NC(=S)NC(=O)c1ccc(-c2ccc(Cl)cc2)o1	-2	86*	i	nt	-1	nt
Oc1ccccc1-c1cc(C(F)(F)C(F)F)nc(-c2ccccc2)n1	2	-78	i	2	3	-1
Cc1nn(CCCC(=O)Nc2cc(Oc3ccc(F)cc3)cc([N+](=O)[O-])c2)c(C)c1[N+](=O)[O-]	10	-10	i	-3	3	-3
Cc1ccsc1C(=O)N1CCC1(C)C(=O)NS(=O)(=O)c1ccccc1 (centres undefined)	nt	nt	i	nt	nt	nt
CN(Cc1nccs1)C(=O)c1ccc(OC2CCN(Cc3ccccn3)CC2)cc1	1	3	i	1	-2	1
SMILES	CRFR2-BP ag	CRFBP-R2 block	Myeloid diff 2	IDE cell inh	IDE cell activ	TPT1 inhibitor
Clc1ccc(-c2csc3ncnc(Cl)c23)cc1	2	32	i	3	-1	1
CCN1CCN(c2ccc(S(=O)(=O)N3CCCCC3)cc2NC(=O)/C=C/c2cccc(OC)c2OC)CC1	-1	106*	+	1	0	4
COc1ccc(NC(=O)COC(=O)Cn2nnc3ccccc32)cc1	-1	3	i	0	-1	-2
COc1ccc(C(C(=O)NC2CCCC2)N(C(=O)c2ccco2)c2cc3c(cc2C(C)=O)OCO3)cc1 (centres undefined)	-1	-12	i	-4	5	5
O=C1c2ccccc2C(Nc2ccc3nc(-c4cccnc4)[nH]c3c2)N1Cc1ccco1 (centres undefined)	0	10	i	-9	18*	-7
CC(=O)N1CCOc2ccc(S(=O)(=O)N3CCC(C(=O)NCc4ccc(C)cc4)CC3)cc21	2	53*	i	-14	6	1
O=C(CNC(=O)c1ccc2c(c1)OCO2)N/N=C/c1cccc([N+](=O)[O-])c1	0	9	i	-2	7	-1

Compound activity from PubChem.
